Measurements reported in article PMC7862700, “An all-to-all approach to the identification of sequence-specific readers for epigenetic DNA modifications on cytosine”.

Key:
Experiment in all cases: DAPPL (digital affinity profiling via proximity ligation, sequencing); 10 mM Tris-HCl pH 7.5, 50 mM NaCl, 1 mM DTT, 4% glycerol, room temperature, 30 min; GST-TFs on glutathione beads, 16-mer random dsDNA library, 0.1% formaldehyde crosslink after washing; high values mean tight binding
HSF1 = HSF1 (Homo sapiens, UniProt Q00613 1-529); settings: protein: recombinant; tags: N-terminal GST; chain copies: 3; dsDNA, one strand shown
Chain of HSF1 (Q00613 whole entry, the tested form may be a part): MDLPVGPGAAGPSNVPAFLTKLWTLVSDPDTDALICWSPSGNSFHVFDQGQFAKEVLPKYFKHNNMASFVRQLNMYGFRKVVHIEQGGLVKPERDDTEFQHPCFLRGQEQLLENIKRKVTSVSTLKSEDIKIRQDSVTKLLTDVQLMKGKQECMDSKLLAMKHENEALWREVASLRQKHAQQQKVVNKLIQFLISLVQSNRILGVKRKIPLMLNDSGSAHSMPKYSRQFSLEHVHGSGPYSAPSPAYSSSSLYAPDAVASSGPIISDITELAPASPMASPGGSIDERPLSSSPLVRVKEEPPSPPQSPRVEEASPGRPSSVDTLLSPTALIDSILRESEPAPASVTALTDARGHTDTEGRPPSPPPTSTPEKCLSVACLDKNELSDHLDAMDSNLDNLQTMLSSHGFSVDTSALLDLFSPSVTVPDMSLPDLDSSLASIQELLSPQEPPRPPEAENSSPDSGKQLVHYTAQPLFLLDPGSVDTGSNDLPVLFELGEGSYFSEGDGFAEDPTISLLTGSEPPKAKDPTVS
Outline: (§1)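 Sequencing on an Illumina NextSeq500 followed washing, crosslinking with 0.1% formaldehyde, proximity ligation (BsaI/T4 ligase, 1 h, 37 °C) and PCR amplification of pools that had been incubated for 30 min at room temperature with 200 nmole of a random double-stranded 16-mer DNA library in Tris/NaCl/DTT/glycerol buffer. Each pool held DNA-barcoded human transcription factors, expressed in yeast as GST fusions and captured on glutathione beads, plus a tag-only sample. Binding signal is a hexamer's read frequency for a factor divided by its frequency in the tag-only sample.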

ELF3 = target: T1, ELF3 (Homo sapiens, UniProt P78545 1-371); settings: protein: recombinant; tags: N-terminal GST; dsDNA, one strand shown
T1 sequence: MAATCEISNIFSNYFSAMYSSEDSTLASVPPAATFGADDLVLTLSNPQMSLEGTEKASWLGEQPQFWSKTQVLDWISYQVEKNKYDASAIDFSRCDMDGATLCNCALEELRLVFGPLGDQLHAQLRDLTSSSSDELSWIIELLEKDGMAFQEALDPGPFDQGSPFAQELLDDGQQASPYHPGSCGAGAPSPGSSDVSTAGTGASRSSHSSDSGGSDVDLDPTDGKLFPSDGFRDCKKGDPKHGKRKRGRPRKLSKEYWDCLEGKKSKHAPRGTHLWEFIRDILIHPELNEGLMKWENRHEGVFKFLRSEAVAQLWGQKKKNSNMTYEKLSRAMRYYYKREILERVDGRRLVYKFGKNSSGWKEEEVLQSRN
Outline: as §1

CRX = CRX (Homo sapiens, UniProt O43186 1-299); settings: protein: recombinant; tags: N-terminal GST; dsDNA, one strand shown
Chain of CRX (O43186 whole entry): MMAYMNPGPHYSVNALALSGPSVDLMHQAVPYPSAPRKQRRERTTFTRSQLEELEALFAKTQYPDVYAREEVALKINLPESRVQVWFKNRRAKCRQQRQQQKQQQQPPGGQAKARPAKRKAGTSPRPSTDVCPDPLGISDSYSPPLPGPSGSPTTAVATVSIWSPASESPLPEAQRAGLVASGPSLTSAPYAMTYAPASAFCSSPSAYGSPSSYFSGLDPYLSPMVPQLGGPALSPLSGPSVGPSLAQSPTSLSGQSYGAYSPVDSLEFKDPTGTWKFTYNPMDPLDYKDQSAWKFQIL
Outline: as §1

ELF1 = ELF1 (Homo sapiens, UniProt P32519 1-619); settings: protein: recombinant; tags: N-terminal GST; dsDNA, one strand shown
Chain of ELF1 (P32519 whole entry): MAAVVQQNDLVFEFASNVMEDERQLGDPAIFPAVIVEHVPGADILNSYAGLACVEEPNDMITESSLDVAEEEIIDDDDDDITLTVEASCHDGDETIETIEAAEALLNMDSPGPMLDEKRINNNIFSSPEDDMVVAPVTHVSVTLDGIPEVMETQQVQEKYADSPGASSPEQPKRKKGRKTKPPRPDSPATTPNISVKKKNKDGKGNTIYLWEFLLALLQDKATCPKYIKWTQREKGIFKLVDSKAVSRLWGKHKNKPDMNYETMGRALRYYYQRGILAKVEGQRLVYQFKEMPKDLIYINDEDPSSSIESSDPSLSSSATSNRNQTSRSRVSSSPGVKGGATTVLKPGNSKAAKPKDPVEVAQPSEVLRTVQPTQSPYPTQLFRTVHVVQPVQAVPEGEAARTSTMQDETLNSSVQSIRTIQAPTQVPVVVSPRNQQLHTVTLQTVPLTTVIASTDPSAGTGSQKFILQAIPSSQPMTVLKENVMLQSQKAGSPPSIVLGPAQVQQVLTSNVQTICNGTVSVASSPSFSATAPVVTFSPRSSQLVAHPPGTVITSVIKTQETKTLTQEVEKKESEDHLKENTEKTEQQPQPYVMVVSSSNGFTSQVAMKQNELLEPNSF
Outline: as §1

EHF = target: T2, EHF (Homo sapiens, UniProt Q9NZC4 1-300); settings: protein: recombinant; tags: N-terminal GST; dsDNA, one strand shown
T2 sequence: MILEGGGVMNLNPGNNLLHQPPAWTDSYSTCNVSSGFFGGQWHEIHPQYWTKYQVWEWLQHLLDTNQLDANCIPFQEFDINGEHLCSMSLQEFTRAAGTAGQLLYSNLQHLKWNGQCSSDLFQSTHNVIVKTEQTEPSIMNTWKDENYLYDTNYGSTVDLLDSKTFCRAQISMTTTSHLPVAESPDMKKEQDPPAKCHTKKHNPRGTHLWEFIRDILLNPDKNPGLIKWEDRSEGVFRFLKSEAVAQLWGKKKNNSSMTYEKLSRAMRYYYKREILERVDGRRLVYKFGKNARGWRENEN
Outline: as §1

ELK3 = target: T3, ELK3 (Homo sapiens, UniProt P41970 1-407); settings: protein: recombinant; tags: N-terminal GST; dsDNA, one strand shown
T3 sequence: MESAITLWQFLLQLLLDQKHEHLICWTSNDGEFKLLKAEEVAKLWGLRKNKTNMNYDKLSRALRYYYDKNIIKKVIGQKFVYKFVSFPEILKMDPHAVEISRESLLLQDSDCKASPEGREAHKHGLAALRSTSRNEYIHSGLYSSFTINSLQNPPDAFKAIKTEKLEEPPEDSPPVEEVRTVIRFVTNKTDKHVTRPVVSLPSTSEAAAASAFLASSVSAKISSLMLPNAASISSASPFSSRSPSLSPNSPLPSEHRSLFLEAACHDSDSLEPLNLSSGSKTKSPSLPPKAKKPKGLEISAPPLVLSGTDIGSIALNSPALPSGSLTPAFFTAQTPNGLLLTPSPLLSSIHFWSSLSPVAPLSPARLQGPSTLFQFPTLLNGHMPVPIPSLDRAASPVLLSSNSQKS
Outline: as §1

ETV2 = target: T4, ETV2 (Homo sapiens, UniProt O00321 1-342); settings: protein: recombinant; tags: N-terminal GST; dsDNA, one strand shown
T4 sequence: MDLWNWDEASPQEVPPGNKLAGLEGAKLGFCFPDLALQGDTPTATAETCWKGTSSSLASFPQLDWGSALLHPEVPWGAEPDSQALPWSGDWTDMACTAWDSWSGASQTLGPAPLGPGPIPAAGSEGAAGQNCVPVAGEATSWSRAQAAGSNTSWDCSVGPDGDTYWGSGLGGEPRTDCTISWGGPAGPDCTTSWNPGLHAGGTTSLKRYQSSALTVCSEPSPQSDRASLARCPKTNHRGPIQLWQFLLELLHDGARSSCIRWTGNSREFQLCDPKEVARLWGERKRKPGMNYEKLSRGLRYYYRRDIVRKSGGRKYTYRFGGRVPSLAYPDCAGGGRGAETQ
Outline: as §1

ETV3L = target: T5, ETV3L (Homo sapiens, UniProt Q6ZN32 1-361); settings: protein: recombinant; tags: N-terminal GST; dsDNA, one strand shown
T5 sequence: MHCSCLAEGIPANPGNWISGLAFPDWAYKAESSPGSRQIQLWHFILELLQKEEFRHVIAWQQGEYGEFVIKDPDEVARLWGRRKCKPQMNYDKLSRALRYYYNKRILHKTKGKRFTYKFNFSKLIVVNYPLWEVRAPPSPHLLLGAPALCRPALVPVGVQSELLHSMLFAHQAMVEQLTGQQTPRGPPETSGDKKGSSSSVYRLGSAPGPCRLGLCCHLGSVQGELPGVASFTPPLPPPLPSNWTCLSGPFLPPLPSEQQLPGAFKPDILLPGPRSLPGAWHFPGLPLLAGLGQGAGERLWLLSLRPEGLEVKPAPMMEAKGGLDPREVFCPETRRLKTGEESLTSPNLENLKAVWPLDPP
Outline: as §1

ETS2 = target: T6, ETS2 (Homo sapiens, UniProt P15036 1-469); settings: protein: recombinant; tags: N-terminal GST; dsDNA, one strand shown
T6 sequence: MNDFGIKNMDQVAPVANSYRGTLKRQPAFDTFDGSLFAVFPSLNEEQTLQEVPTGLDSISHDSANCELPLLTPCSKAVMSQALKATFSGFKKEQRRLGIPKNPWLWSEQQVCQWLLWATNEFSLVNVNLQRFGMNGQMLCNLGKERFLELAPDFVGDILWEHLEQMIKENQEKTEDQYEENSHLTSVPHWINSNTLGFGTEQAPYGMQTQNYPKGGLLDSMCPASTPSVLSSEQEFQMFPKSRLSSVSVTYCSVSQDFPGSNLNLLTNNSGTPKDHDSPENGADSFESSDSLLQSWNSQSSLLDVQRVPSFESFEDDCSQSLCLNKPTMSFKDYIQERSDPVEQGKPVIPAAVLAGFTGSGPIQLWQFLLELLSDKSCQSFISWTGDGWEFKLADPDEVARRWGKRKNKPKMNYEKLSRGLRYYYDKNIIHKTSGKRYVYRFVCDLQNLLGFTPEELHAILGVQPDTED
Outline: as §1

SPDEF = target: T7, SPDEF (Homo sapiens, UniProt O95238 1-335); settings: protein: recombinant; tags: N-terminal GST; dsDNA, one strand shown
T7 sequence: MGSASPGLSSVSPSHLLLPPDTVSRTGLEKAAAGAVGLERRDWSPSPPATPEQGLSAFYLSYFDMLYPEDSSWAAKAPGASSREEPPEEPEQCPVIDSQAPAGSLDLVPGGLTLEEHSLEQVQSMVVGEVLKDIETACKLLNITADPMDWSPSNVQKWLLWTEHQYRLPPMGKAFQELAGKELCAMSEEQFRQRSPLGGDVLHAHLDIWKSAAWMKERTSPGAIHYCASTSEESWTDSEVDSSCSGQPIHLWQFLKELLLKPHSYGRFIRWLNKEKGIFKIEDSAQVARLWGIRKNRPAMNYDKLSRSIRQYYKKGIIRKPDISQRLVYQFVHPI
Outline: as §1

ETV7 = target: T8, ETV7 (Homo sapiens, UniProt Q9Y603 1-341); settings: protein: recombinant; tags: N-terminal GST; dsDNA, one strand shown
T8 sequence: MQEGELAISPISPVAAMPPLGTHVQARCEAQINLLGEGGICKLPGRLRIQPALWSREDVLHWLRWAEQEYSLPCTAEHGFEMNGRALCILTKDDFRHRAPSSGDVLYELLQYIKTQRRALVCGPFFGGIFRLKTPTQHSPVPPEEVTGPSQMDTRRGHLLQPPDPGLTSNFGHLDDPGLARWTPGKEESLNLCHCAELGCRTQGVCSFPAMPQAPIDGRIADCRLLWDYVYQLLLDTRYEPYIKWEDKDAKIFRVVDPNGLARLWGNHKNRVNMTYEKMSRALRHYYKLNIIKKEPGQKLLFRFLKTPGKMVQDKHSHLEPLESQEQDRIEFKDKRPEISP
Outline: as §1

ETV6 = ETV6 (Homo sapiens, UniProt P41212 1-452); settings: protein: recombinant; tags: N-terminal GST; dsDNA, one strand shown
Chain of ETV6 (P41212 whole entry): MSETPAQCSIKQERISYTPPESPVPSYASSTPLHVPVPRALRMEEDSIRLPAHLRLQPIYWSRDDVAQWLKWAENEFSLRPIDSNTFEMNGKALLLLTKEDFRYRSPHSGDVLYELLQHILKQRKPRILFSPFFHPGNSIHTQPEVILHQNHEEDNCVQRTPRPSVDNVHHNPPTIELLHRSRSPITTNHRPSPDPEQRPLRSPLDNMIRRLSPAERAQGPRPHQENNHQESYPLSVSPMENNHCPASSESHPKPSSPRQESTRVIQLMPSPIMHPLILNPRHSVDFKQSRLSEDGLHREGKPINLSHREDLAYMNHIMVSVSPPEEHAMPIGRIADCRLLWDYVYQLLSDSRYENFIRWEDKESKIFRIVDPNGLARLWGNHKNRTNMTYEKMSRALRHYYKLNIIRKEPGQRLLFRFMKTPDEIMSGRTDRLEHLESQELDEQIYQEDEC
Outline: as §1

GGTTAA
binding signal (HSF1): 1.02 fold enrichment (6-mer frequency, TF over GST control)
binding signal (ELF3): 1.03 fold enrichment (6-mer frequency, TF over GST control)
binding signal (CRX): 1.31 fold enrichment (6-mer frequency, TF over GST control)

GCGATT
binding signal (HSF1): 1.23 fold enrichment (6-mer frequency, TF over GST control)
binding signal (ELF3): 1.04 fold enrichment (6-mer frequency, TF over GST control)
binding signal (CRX): 1.51 fold enrichment (6-mer frequency, TF over GST control)

GGATCA
binding signal (HSF1): 1.1 fold enrichment (6-mer frequency, TF over GST control)
binding signal (CRX): 1.53 fold enrichment (6-mer frequency, TF over GST control)

AGAAAG
binding signal (HSF1): 1.87 fold enrichment (6-mer frequency, TF over GST control)
binding signal (CRX): 1.01 fold enrichment (6-mer frequency, TF over GST control)

TTAGAC
binding signal (HSF1): 1.1 fold enrichment (6-mer frequency, TF over GST control)
binding signal (CRX): 1.44 fold enrichment (6-mer frequency, TF over GST control)

GGCTTT
binding signal (ELF1): 1.04 fold enrichment (6-mer frequency, TF over GST control)
binding signal (EHF): 1.05 fold enrichment (6-mer frequency, TF over GST control)
binding signal (ELK3): 1.11 fold enrichment (6-mer frequency, TF over GST control)
binding signal (HSF1): 1.11 fold enrichment (6-mer frequency, TF over GST control)
binding signal (ETV2): 1.15 fold enrichment (6-mer frequency, TF over GST control)
binding signal (CRX): 1.47 fold enrichment (6-mer frequency, TF over GST control)
binding signal (ETV3L): 1.03 fold enrichment (6-mer frequency, TF over GST control)
binding signal (ETS2): 1.03 fold enrichment (6-mer frequency, TF over GST control)
binding signal (SPDEF): 1 fold enrichment (6-mer frequency, TF over GST control)
binding signal (ETV7): 1.16 fold enrichment (6-mer frequency, TF over GST control)
binding signal (ETV6): 1.06 fold enrichment (6-mer frequency, TF over GST control)

TACGAG
binding signal (HSF1): 1.26 fold enrichment (6-mer frequency, TF over GST control)
binding signal (ELF3): 1.02 fold enrichment (6-mer frequency, TF over GST control)
binding signal (CRX): 1.05 fold enrichment (6-mer frequency, TF over GST control)

TTAGGA
binding signal (EHF): 1 fold enrichment (6-mer frequency, TF over GST control)
binding signal (HSF1): 1.28 fold enrichment (6-mer frequency, TF over GST control)
binding signal (ELF3): 1.02 fold enrichment (6-mer frequency, TF over GST control)
binding signal (CRX): 1.77 fold enrichment (6-mer frequency, TF over GST control)
binding signal (ETV6): 1 fold enrichment (6-mer frequency, TF over GST control)
